PubChem BioAssay (EPA / NIEHS)
Active and inactive are the calls of the source. Rule for the calls: active = hit-call score of the fitted dose curve at least 0.9, where 1 is the maximum; inactive = score below 0.9.

read-out: TIMP metallopeptidase inhibitor 2 (TIMP2), TIMP2 (gene 7077); assay: BSK_KF3CT_TIMP2: BioMAP Diversity Plus: KF3CT Assay for TIMP metallopeptidase inhibitor 2 (TIMP2) Biomarker Activity (AID 2283071); conditions: primary human keratinocytes with fibroblasts; actives raise or lower the signal
Procedure, shortened: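 Human primary keratinocyte/foreskin fibroblast co-culture dosed with chemical and sampled at 24 h. TIMP-2 levels quantified by ELISA; bidirectional fitting against DMSO negative control as baseline.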

SMILES | outcome | AC50
Cc1ccc(N)cc1 | inactive | –
[O-][Cl+]O | inactive | –
O=[N+]([O-])c1ccc(Oc2ccc(Cl)cc2Cl)cc1 | inactive | –
CN(C)c1ccc(C(=O)c2ccc(N(C)C)cc2)cc1 | inactive | –
CC(C)(C)C(O)(CCc1ccc(Cl)cc1)Cn1cncn1 (stereo not given) | inactive | –
Nc1ccc(N=Nc2ccccc2)cc1 | inactive | –
CCOC(=O)[C@]1(c2ccccc2)Oc2ccccc2[C@@H]1N | inactive | –
CO[C@@H]1[C@H](OC(=O)NC(=O)CCl)CC[C@]2(CO2)[C@H]1[C@@]1(C)O[C@@H]1CC=C(C)C | inactive | –
O=P(OCCCl)(OCCCl)OCCCl | inactive | –
O=C1CCCO1 | inactive | –
CCN(CC)CCO | inactive | –
CCCCCOC(=O)c1ccccc1C(=O)OCCCCC | inactive | –
COc1cc(C=O)cc2c1[C@H](COC(N)=O)[C@]1(OC(C)=O)ON2C[C@H]2[C@@H]1N2C(C)=O | – | 2.26 µM (active)
CC(C)(C)OOC(C)(C)CCC(C)(C)OOC(C)(C)C | inactive | –
c1ccc2c(c1)-c1cccc3cccc-2c13 | inactive | –
CS(=O)(=O)NC(=O)c1cc(Oc2ccc(C(F)(F)F)cc2Cl)ccc1[N+](=O)[O-] | inactive | –
OCCCl | inactive | –
[Cl-].[Cl-].[Hg+2] | – | 29.2 µM (active)
Clc1ccc(C(c2ccc(Cl)cc2)C(Cl)Cl)cc1 | – | 11.2 µM (active)
CCCCC(CC)COC(=O)c1ccc(C(=O)OCC(CC)CCCC)c(C(=O)OCC(CC)CCCC)c1 (stereo not given) | inactive | –
N#CC(Br)Br | inactive | –
Cn1cc(-c2ccccc2)c(=O)c(-c2cccc(C(F)(F)F)c2)c1 | inactive | –
OCCOCCO | inactive | –
CN(C)c1ccccc1 | inactive | –
CCOc1cccc(C2(N3CCN(c4ccccc4)CC3)CCC(C)CC2)c1 (stereo not given) | inactive | –
CCC[CH2][Sn]([Cl])([CH2]CCC)[CH2]CCC | – | 0.246 µM (active)
COC(=O)Nc1nc2ccccc2[nH]1 | inactive | –

read-out: Transforming growth factor beta 1 (TGFb1), TGFB1 (gene 7040); assay: BSK_KF3CT_TGFb1: BioMAP Diversity Plus: KF3CT Assay for Transforming growth factor beta 1 (TGFb1) Biomarker Activity (AID 2283072); conditions: primary human keratinocytes with fibroblasts; actives raise or lower the signal
Procedure, shortened: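 Human keratinocyte plus foreskin fibroblast primary co-culture, dosed with chemical for 24 h. TGF-b1 quantified by ELISA. Activity fitted bidirectionally against DMSO negative control as baseline.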

SMILES | outcome | AC50
Cc1ccc(N)cc1 | inactive | –
[O-][Cl+]O | inactive | –
O=[N+]([O-])c1ccc(Oc2ccc(Cl)cc2Cl)cc1 | inactive | –
CN(C)c1ccc(C(=O)c2ccc(N(C)C)cc2)cc1 | – | 5.11 µM (active)
CC(C)(C)C(O)(CCc1ccc(Cl)cc1)Cn1cncn1 (stereo not given) | inactive | –
Nc1ccc(N=Nc2ccccc2)cc1 | inactive | –
CCOC(=O)[C@]1(c2ccccc2)Oc2ccccc2[C@@H]1N | inactive | –
CO[C@@H]1[C@H](OC(=O)NC(=O)CCl)CC[C@]2(CO2)[C@H]1[C@@]1(C)O[C@@H]1CC=C(C)C | inactive | –
O=P(OCCCl)(OCCCl)OCCCl | inactive | –
O=C1CCCO1 | inactive | –
CCN(CC)CCO | inactive | –
CCCCCOC(=O)c1ccccc1C(=O)OCCCCC | inactive | –
COc1cc(C=O)cc2c1[C@H](COC(N)=O)[C@]1(OC(C)=O)ON2C[C@H]2[C@@H]1N2C(C)=O | – | 2.21 µM (active)
CC(C)(C)OOC(C)(C)CCC(C)(C)OOC(C)(C)C | inactive | –
c1ccc2c(c1)-c1cccc3cccc-2c13 | inactive | –
CS(=O)(=O)NC(=O)c1cc(Oc2ccc(C(F)(F)F)cc2Cl)ccc1[N+](=O)[O-] | inactive | –
OCCCl | inactive | –
[Cl-].[Cl-].[Hg+2] | – | 7.74 µM (active)
Clc1ccc(C(c2ccc(Cl)cc2)C(Cl)Cl)cc1 | – | 9.57 µM (active)
CCCCC(CC)COC(=O)c1ccc(C(=O)OCC(CC)CCCC)c(C(=O)OCC(CC)CCCC)c1 (stereo not given) | inactive | –
N#CC(Br)Br | inactive | –
Cn1cc(-c2ccccc2)c(=O)c(-c2cccc(C(F)(F)F)c2)c1 | inactive | –
O=C(N[C@H](c1ccccc1)[C@@H]1CN2CCC1CC2)c1c(Cl)ccc(C(F)(F)F)c1Cl | – | 48.7 µM (active)
OCCOCCO | inactive | –
CN(C)c1ccccc1 | inactive | –
CCOc1cccc(C2(N3CCN(c4ccccc4)CC3)CCC(C)CC2)c1 (stereo not given) | inactive | –
CCC[CH2][Sn]([Cl])([CH2]CCC)[CH2]CCC | – | 0.692 µM (active)
COC(=O)Nc1nc2ccccc2[nH]1 | inactive | –
